# Data reported in ChEMBL document CHEMBL3433997, “St. Jude Leishmania screening dataset” (2016).
# Tests used:
# Assay type in all cases: functional
# [1] = molecular target: Solute carrier family 2, facilitated glucose transporter member 1 (Homo sapiens) (UniProt P11166); assay: ST_JUDE_LEISH: Cytotoxicity at 2uM final concentration against transgenic Leishmania Mexicana promastigotes LmGLUT1 that are glucose transport deficient and complemented with the human glucose transporter GLUT1. Activity is measured by DNA content using SYBR green in vitro
# Chain of Solute carrier family 2, facilitated glucose transporter member 1 (Homo sapiens) (P11166 whole entry): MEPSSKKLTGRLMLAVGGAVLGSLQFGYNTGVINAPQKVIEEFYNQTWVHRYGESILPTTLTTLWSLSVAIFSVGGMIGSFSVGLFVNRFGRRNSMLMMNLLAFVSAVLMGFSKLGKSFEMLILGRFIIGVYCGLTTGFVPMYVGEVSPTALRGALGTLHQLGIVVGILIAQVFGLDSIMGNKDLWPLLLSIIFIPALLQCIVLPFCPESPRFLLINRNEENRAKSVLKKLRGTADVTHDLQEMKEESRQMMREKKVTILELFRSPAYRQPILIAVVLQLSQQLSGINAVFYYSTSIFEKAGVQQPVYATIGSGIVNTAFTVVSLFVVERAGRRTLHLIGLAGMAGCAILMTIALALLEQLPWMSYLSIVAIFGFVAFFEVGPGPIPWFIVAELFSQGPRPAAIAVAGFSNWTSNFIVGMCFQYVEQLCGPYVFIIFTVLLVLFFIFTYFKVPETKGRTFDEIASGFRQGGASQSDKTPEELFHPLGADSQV
# [2] = molecular target: Hexose transporter 1 (Plasmodium falciparum) (UniProt O97467); assay: ST_JUDE_LEISH: Cytotoxicity at 2uM final concentration against transgenic Leishmania Mexicana promastigotes LmPfHT that are glucose transport deficient and complemented with the Plasmodium falciparum hexose transporter. Activity is measured by DNA content using SYBR green in vitro
# [3] = molecular target: Glucose transporter (Leishmania mexicana) (UniProt O61059); assay: ST_JUDE_LEISH: Cytotoxicity at 2uM final concentration against transgenic Leishmania Mexicana promastigotes LmGT2 that are glucose transport deficient and complemented with the L. Mexicana glucose transporter 2. Activity is measured by DNA content using SYBR green in vitro
Compound,inhibition [1] [%],inhibition [2] [%],inhibition [3] [%]
CN1CCCc2cc(NC(=O)C=Cc3ccc(-c4ccc(F)cc4F)o3)ccc2C1,6.23,5.24,8.04
CCN(CC)CCCC(C)Nc1cc(C)nc2cc(Cl)ccc12 (configuration not stated),0.9,1.6,0.08
CN(Cc1cc(C(F)(F)F)cc(C(F)(F)F)c1)C(=O)C1CNCC1c1ccc(F)cc1 (configuration not stated),6.61,5.75,3.05
CC(=O)Nc1ccc(CN(Cc2ccc(F)cc2)Cc2ccc3c(c2)OCO3)cc1,2.71,1.82,3.2
